This is one part of a sample in which hits are shown more often than they occur.
Algae TAG accum = inducers of triacylglycerol accumulation in Chlamydomonas reinhardtii algae | Chlamydomonas reinhardtii TAG, Nile Red fluorescence, 72 h | calls only at 10 µM (by protocol) | 44,000 tested, 0.84% active | AID 1159537; call rule not given here;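 note: hits raise Nile Red signal meaning more stored TAG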
Of the large screens only hits and unclear results are named; the others gave an inactive call.

COc1ccc(N2CCN(Cc3ccc([N+](=O)[O-])cc3)CC2)cc1	none
O=[N+]([O-])c1ccc(N2CCN(Cc3ccc(Cl)cc3)CC2)cc1	none
O=c1cccc2n1C[C@H]1C[C@H]2CN(Cc2cccc(Cl)c2Cl)C1	none
CCc1ccc(CN2CCN(C)CC2)cc1	none
CN(C)c1ccc(CN2CCN(c3ccccc3Cl)CC2)cc1	none
Fc1ccc(CN2CCN(c3ccccc3Cl)CC2)cc1	Algae TAG accum active
COc1ccc(CN2CCN(Cc3ccccc3)CC2)cc1Br	none
COc1ccc(CN2CCN(c3ccccc3C)CC2)cc1OC	none
CN1CCN(Cc2c(Cl)cccc2Cl)CC1	none
Cc1ccccc1N1CCN(Cc2ccc(Cl)cc2)CC1	none
COCCNC1Cc2ccccc2C1	none
CCc1ccc(CN2CCN(CCO)CC2)cc1	Algae TAG accum active
CCc1ccc(CN2CCN(c3ccccc3OC)CC2)cc1	none
Cc1ccccc1N1CCN(Cc2ccc([N+](=O)[O-])cc2)CC1	Algae TAG accum active
Fc1ccccc1N1CCN(Cc2ccc(Cl)cc2)CC1	none
CN1CCN(Cc2ccccc2)CC1	none
COc1cccc(-n2c(Cc3cccc([N+](=O)[O-])c3)nc3ccccc3c2=O)c1	none
CN1CCN(c2cc(N3CCCC3)ccc2[N+](=O)[O-])CC1	none
Cc1cccc(CN2CCN(C)CC2)c1	none
Cc1cccc(N2CCN(CCc3ccccc3)CC2)c1C	none
O=C(Cc1ccccc1)N1CCN(Cc2ccncc2)CC1	none
c1ccc(CN2CCN(c3ccccc3)CC2)cc1	none
CN(C)c1ccc(CN2CCN(c3ccc(F)cc3)CC2)cc1	none
CN(C)c1ccc(/C=C\c2nc3ccccc3c(=O)n2-c2ccc(O)cc2)cc1	none
CN1CCN(c2ccccc2[N+](=O)[O-])CC1	none
OCCN1CCN(Cc2cccc(F)c2)CC1	none
Cc1ccc(CN2CCN(c3ccc(Cl)cc3)CC2)cc1	none
O=[N+]([O-])c1ccc(CN2CCN(c3ccccc3)CC2)cc1	Algae TAG accum active
Nc1ccc([N+](=O)[O-])cc1C(=O)c1ccc(Cl)cc1	none
Cc1ccc(N2CCN(CCc3ccccc3)CC2)cc1	Algae TAG accum active
Cc1cc(C)cc(NC(=O)C(Cl)(Cl)Cl)c1	none
OC1CCN(CCc2ccccc2)CC1	none
Nc1n[nH]c(-c2nc(N)n[nH]2)n1	none
CN1CCN(Cc2ccc(Cl)cc2)CC1	none
Clc1ccc(CN2CCCCC2c2cccnc2)cc1 (configuration not stated)	none
O=c1c2ccccc2nc(C=Cc2ccccc2Cl)n1-c1ccccc1[N+](=O)[O-]	none
CN(C)c1ccc(CN2CCN(Cc3ccccc3)CC2)cc1	none
COc1cccc(N2CCN(Cc3cccc(Br)c3)CC2)c1	none
O=[N+]([O-])c1ccc(CN2CCN(c3ccc(Cl)cc3)CC2)cc1	none
COc1ccccc1N1CCN(Cc2ccc(Br)cc2)CC1	none
CCc1ccc(CN2CCN(C(C)C)CC2)cc1	none
COc1ccc(N2CCN(Cc3ccc(OC)c(C)c3)CC2)cc1	none
CN1CCN(c2ccc([N+](=O)[O-])c(N3CCN(C)CC3)c2Cl)CC1	none
COc1ccc(CN2CCN(c3ccccc3)CC2)cc1Br	none
Cc1ccccc1N1CCN(Cc2cccc([N+](=O)[O-])c2)CC1	none
C(#CCN1CCCCC1)COc1ccccc1	Algae TAG accum active
CC1CN(c2c(Cl)cccc2[N+](=O)[O-])CCN1 (configuration not stated)	none
Cc1cc(Br)ccc1OCC(=O)N1CCN(Cc2ccc3c(c2)OCO3)CC1	none
Cc1ccc(CN2CCN(c3ccc(F)cc3)CC2)cc1	Algae TAG accum active
COc1ccccc1CNCCc1ccc(OC)c(OC)c1	none
CC/C(=C\c1ccc(F)cc1)[N+](=O)[O-]	none
c1ccc2c(CN3CCCCCCC3)c[nH]c2c1	none
COc1cccc(N2CCN(Cc3ccc([N+](=O)[O-])cc3)CC2)c1	Algae TAG accum active
COc1ccc(CN2CCN(c3cccc(OC)c3)CC2)cc1	none
CCS(CC)=C1C(=O)NC(=O)N(Cc2ccc(F)cc2)C1=O	none
CCC(C)N1CCN(Cc2ccccc2)CC1 (configuration not stated)	none
OCCN1CCN(Cc2ccccc2)CC1	none
O=C(Cc1ccccc1)N1CCN(Cc2ccc3c(c2)OCO3)CC1	none
O=[N+]([O-])c1cccc(CN2CCN(c3ccc(Cl)cc3)CC2)c1	none
CN1CCN(c2ccc([N+](=O)[O-])c(N3CCCCC3)c2)CC1	Algae TAG accum active
Fc1ccc(CN2CCN(c3ccccc3)CC2)cc1	none
c1ccc(CN2CCN(C3CCCCC3)CC2)cc1	Algae TAG accum active
COc1ccc(CN2CCN(C(=O)COc3ccccc3)CC2)cc1	none
C(#CCN1CCOCC1)COc1ccccc1	none
Fc1ccc(N2CCN(Cc3ccccc3)CC2)cc1	Algae TAG accum active
CCN1CCN(Cc2ccccc2O)CC1	none
Cc1ccccc1SCC(=O)O	none
CCN(Cc1ccccc1)C(=O)C(Cl)(Cl)Cl	none
Oc1ccc(CN2CCN(Cc3ccccc3)CC2)cc1	Algae TAG accum active
COc1ccc(OC)c(CNCCc2ccc([N+](=O)[O-])cc2)c1	Algae TAG accum active
CC(C)c1ccc(CN2CCN(C)CC2)cc1	Algae TAG accum active
COc1ccccc1N1CCN(Cc2ccc(Cl)cc2)CC1	Algae TAG accum active
COc1ccc(OC)c(CNCCc2cccc(F)c2)c1	none
CCN1CCN(Cc2c(F)cccc2F)CC1	none
C#CCSc1nc2ccccc2c(=O)n1-c1ccc(OC)cc1	none

Source: PubChem BioAssay
